In PubChem BioAssay:
Unmarked numbers belong to inactive results. Calls of active or inactive are those of the source. Unless noted, no stated cut-off is given here; in the data, active means inhibition above about 36%; inactive means the rest.

Assays:
[1] = molecular target: Nuclear receptor coactivator 3 (Homo sapiens) (UniProt Q9Y6Q9); experiment: NCOA3 GAL4-fusion reporter inhibition – cell-based, luminescence, quadruplicate, confirmation (AID 588792;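 active means mean inhibition over 43.08%, the solvent-only control mean plus 3 SD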;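 further: 0% = DMSO treated cells and 100% = gossypol at 36 µM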); details: HEK293 GAL4-SRC3 luciferase reporter, at 3.6 µM, stronger effect = higher value
[2] = tested on: transactivating tegument protein VP16 (Human herpesvirus 1), Gal4-VP16 luciferase reporter; experiment: repression of VP16-driven luciferase reporter – cell-based, luminescence, high throughput, counter-screen for SRC3 inhibitor project (AID 588794; in the data active means inhibition above about 30%); details: mammalian cells, at 3.6 µM, stronger effect = higher value
[3] = molecular target: Nuclear receptor coactivator 1 (Homo sapiens) (UniProt Q15788); experiment: NCOA1 GAL4-fusion reporter inhibition – cell-based, luminescence, quadruplicate, confirmation (AID 588820;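 active means mean inhibition above 46.68%, the untreated control wells mean plus 3 SD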;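 further: 0% = DMSO wells and 100% = gossypol 36 µM treated wells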); details: HEK293 GAL4-SRC1 luciferase reporter, at 3.6 µM, stronger effect = higher value
[4] = repression of VP16-driven luciferase reporter – cell-based, luminescence, high throughput, counter-screen for SRC1 inhibitor project (AID 588824; in the data active means inhibition above about 25%); details: cell-based VP16 transactivation luciferase luminescence; at 3.6 µM; stronger effect = higher value
[5] = tested on: transactivating tegument protein VP16 (Human herpesvirus 1); experiment: compounds suppressing VP16-driven luciferase signal – cell-based, luminescence, single concentration, counter-screen for SRC2 inhibitor project (AID 652007); details: cell-based VP16 transactivation luciferase reporter, at 8.9 µM, stronger effect = higher value
[6] = molecular target: Nuclear receptor coactivator 2 (Homo sapiens) (UniProt Q15596); experiment: inhibition of GAL4-SRC2 driven luciferase expression – cell-based, luminescence, HEK293, triplicate, confirmation (AID 652008;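 active means mean inhibition above 46.5%, the solvent-only control mean plus 3 SD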;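 further: 0% = DMSO-treated cells and 100% = Gossypol at 36 µM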); details: HEK293 GAL4-SRC2 luciferase reporter, at 8.9 µM, stronger effect = higher value
Chain of Nuclear receptor coactivator 2 (Homo sapiens) (Q15596 whole entry, looked up, the tested form may be a part): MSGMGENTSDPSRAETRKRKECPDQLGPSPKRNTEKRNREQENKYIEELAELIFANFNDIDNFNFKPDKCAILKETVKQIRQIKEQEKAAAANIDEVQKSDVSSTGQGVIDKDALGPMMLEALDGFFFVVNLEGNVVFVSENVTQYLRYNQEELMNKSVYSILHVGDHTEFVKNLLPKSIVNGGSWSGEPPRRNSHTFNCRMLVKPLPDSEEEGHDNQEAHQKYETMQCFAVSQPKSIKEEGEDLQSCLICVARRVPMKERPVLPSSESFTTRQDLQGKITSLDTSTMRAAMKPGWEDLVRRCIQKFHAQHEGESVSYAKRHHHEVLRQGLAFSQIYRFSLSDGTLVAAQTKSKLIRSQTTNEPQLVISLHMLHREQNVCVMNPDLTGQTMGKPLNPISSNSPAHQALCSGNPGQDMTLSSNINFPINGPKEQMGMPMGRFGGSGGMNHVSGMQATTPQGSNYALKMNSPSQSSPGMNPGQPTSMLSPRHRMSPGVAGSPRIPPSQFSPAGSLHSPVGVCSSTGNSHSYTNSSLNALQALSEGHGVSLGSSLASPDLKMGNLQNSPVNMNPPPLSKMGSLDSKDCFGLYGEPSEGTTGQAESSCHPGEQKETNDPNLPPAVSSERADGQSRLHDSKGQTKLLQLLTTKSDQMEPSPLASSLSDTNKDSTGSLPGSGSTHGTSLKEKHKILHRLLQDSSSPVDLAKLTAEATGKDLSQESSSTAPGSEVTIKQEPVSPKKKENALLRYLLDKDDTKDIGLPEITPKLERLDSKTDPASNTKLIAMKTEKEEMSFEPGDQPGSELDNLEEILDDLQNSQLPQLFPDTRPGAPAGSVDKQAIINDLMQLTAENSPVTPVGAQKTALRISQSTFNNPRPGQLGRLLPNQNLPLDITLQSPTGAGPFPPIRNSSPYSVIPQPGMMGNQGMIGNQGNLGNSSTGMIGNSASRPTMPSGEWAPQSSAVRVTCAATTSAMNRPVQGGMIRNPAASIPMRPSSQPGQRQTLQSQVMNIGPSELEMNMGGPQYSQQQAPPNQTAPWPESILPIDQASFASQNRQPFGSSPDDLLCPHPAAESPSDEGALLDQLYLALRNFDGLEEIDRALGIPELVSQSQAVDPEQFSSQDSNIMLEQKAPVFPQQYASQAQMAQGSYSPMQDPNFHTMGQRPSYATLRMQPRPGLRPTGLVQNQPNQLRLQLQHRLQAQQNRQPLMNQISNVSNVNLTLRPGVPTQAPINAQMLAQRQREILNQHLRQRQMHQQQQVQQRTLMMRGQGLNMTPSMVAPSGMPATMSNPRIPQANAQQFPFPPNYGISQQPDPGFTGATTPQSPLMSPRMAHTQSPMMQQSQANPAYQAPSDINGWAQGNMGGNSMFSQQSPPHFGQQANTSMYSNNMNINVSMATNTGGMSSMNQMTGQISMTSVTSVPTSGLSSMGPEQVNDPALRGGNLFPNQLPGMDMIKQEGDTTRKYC

Chain of Nuclear receptor coactivator 3 (Homo sapiens) (Q9Y6Q9 whole entry, looked up, the tested form may be a part): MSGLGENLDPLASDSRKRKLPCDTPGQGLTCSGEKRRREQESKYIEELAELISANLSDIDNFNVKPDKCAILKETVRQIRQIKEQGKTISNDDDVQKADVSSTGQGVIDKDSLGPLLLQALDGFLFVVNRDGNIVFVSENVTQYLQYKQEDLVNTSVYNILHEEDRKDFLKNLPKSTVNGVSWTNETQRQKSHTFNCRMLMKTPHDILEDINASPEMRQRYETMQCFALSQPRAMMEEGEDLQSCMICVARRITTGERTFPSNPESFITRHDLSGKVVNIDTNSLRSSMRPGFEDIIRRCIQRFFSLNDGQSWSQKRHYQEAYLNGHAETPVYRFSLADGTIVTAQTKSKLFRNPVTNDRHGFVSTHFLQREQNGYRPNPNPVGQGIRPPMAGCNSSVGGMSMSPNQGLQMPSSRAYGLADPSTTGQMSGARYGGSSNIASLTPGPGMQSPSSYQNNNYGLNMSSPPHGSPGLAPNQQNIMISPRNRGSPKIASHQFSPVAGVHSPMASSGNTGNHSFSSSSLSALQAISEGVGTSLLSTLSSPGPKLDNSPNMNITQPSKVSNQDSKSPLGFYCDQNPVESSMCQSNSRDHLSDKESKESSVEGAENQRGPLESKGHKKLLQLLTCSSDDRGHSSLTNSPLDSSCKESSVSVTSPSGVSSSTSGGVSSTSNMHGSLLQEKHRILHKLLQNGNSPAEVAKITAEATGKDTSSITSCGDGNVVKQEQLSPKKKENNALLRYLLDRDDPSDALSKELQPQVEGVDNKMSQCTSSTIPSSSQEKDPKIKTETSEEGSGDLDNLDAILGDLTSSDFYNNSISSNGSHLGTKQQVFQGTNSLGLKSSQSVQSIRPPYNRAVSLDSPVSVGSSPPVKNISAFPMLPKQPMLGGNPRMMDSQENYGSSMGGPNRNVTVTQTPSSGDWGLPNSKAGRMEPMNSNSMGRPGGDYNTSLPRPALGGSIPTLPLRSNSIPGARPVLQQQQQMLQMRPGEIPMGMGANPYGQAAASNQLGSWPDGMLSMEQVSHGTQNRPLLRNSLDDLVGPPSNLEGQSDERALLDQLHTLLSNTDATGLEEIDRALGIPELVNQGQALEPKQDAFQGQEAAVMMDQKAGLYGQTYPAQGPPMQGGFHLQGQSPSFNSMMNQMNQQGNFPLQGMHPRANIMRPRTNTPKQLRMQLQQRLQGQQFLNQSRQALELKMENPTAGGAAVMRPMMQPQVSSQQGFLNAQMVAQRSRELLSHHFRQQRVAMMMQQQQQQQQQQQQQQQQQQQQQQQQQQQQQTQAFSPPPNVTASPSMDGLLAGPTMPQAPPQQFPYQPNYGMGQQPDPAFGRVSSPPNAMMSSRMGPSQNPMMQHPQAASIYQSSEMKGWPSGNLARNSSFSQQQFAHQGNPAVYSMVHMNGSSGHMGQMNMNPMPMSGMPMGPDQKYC
Chain of Nuclear receptor coactivator 1 (Homo sapiens) (Q15788 whole entry, looked up, the tested form may be a part): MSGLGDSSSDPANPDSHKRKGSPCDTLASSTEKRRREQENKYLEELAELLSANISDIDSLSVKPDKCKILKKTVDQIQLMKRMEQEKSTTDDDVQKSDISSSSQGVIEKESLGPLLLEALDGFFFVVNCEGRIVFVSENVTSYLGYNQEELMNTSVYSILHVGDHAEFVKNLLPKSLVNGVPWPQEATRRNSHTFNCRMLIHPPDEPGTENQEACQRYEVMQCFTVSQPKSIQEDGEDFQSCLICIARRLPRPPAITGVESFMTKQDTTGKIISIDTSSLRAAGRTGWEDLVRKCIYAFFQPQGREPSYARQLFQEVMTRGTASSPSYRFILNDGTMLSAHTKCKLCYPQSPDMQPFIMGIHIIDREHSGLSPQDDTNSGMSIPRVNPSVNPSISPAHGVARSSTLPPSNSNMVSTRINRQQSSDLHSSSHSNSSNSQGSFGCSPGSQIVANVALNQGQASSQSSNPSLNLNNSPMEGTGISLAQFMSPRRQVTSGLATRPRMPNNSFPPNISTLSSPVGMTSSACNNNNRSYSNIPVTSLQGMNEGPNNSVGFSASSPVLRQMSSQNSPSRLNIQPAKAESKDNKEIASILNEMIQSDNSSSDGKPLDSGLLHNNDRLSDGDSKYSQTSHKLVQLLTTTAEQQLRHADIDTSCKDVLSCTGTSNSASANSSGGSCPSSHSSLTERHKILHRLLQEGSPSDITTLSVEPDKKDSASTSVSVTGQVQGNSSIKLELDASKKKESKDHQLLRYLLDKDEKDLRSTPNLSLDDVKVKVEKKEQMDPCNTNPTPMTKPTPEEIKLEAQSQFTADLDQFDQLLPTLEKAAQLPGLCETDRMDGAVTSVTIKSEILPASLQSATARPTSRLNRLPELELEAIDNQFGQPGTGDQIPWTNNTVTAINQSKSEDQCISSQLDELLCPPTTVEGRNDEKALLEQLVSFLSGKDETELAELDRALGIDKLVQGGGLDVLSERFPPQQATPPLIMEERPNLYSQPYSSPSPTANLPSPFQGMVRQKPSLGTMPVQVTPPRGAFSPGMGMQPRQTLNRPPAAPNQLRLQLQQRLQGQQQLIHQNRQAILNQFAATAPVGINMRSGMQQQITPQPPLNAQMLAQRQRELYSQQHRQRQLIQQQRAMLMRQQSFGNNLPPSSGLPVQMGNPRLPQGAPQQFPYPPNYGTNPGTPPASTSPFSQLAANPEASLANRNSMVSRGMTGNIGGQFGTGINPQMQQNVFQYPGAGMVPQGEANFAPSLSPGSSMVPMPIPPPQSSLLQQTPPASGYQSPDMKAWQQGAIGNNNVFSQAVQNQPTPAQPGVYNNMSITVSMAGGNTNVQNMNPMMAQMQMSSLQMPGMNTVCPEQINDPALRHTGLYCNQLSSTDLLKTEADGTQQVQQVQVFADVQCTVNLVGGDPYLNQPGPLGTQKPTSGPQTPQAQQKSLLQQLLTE

Row | Structure (SMILES) | inhibition [1] | inhibition [2] | inhibition [3] | inhibition [4] | inhibition [5] | inhibition [6]
1 | O=[N+]([O-])c1ccc2ncnc(Nc3ccc4c(c3)OCCO4)c2c1 | 57.9% (active) | 44.4% (active) | 59.8% (active) | 33.3% (active) | 3.91% | 28.4%
2 | COc1ccc(C(=O)CN2C(=O)c3ccccc3S2(=O)=O)cc1 | 57.4% (active) | 57.1% (active) | -21.8% | 55.6% (active) | 72.1% (active) | 78.4% (active)
3 | Cc1ccc(OCC(=O)c2cc(C)n(-c3ccccc3)c2C)c([N+](=O)[O-])n1 | 38.5% | -20.9% | 29.1% | -31.4% | -12.8% | 83.3% (active)
4 | Cc1ccc2nc(-c3ccccc3)cn2c1 | 21.2% | -9.75% | -44.9% | -21.6% | 19.2% | 51.8% (active)
5 | COc1cncc(-c2cnc3sc(NCCc4ccccn4)nn23)c1 | 56.8% (active) | 33.6% (active) | 48.4% (active) | 30.6% (active) | 3.51% | 50.2% (active)
6 | O=C(CCCc1nc(-c2ccccc2Cl)no1)NC1CCCC1 | 36.4% | -6.22% | 22.9% | -0.83% | 26.2% | 92.2% (active)
7 | COc1ccc(Cc2nnc(N/N=C/c3ccccc3O)[nH]c2=O)cc1OC | 84.5% (active) | 77% (active) | 76.7% (active) | 82.6% (active) | 21.2% | 38.8%
8 | COc1ccc(/C=C/C(=O)Nc2ccccc2C(=O)O)cc1OC | -1.26% | -3.34% | -73.2% | -29.6% | 26.9% | 37.8%
9 | COc1ccccc1/C=C/C(=O)c1c2c(c(C)[nH]c1=O)CCCC2 | 46.6% (active) | 49.9% (active) | 59% (active) | 44.1% (active) | 34.1% | 39%
10 | Nc1ccccc1Nc1cccc(C(F)(F)F)c1 | 25.9% | 18.6% | -6.37% | 13.5% | 6.37% | 43.7%
11 | CCCN1C=CC(=C2C(=O)c3ccccc3C2=O)C=C1 | 65.4% (active) | 51.3% (active) | -14.4% | 38% (active) | 80.3% (active) | 91.3% (active)
12 | CNc1ccc2ncc(-c3cccc(C(=O)N(C)C)c3)n2n1 | 72.2% (active) | 62.2% (active) | 72.4% (active) | 60.8% (active) | -12.3% | 42.7%
13 | CN(C)c1ccc(C(=S)Nc2ccccc2)cc1 | 39.1% | 13.3% | -21.5% | -24.4% | -5.11% | 51.1% (active)
14 | COc1ccc(C2=Nn3c(nnc3-c3ccncc3)SC2)cc1 | 65.2% (active) | 48.6% (active) | 57.8% (active) | 37% (active) | 12.8% | 39.8%
15 | c1cc(-c2nnc3sc(C4CCCCC4)nn23)ccn1 | 62.6% (active) | 37.2% (active) | 58.2% (active) | 51% (active) | 0.17% | 35.7%
16 | CC(/C=C1\SC(=O)N(CCCC(=O)O)C1=O)=C\c1ccccc1 | 79% (active) | 73.6% (active) | 71.9% (active) | 69.2% (active) | 90.3% (active) | 95.4% (active)
17 | c1ccc2c(-c3ccc4nncn4c3)cncc2c1 | 79% (active) | 54.1% (active) | 65.9% (active) | 56.4% (active) | -5.43% | 46.3%
18 | S=C(c1ccc(-c2ccccc2)cc1)N1CCOCC1 | 9.3% | 4.1% | 33.3% | -6.87% | 10.2% | 79.1% (active)
19 | CC1(Cc2ccc(Cl)cc2)C(=O)Nc2ccc(-c3cccnc3)cc21 (stereo not drawn) | 73.7% (active) | 49.3% (active) | 59.2% (active) | 52.8% (active) | 6.39% | 53.2% (active)
20 | CCc1nc(N)nc(N)c1-c1ccc(Cl)c([N+](=O)[O-])c1 | 56.7% (active) | 24.9% | 58.2% (active) | 25% | 28.1% | 24.5%
21 | O=c1c2ccccc2cnn1-c1nc2ccccc2[nH]1 | 57.4% (active) | 50.6% (active) | 22.3% | 41.9% (active) | 76.6% (active) | 84.9% (active)
22 | Clc1ccc(-c2csc(=Nc3cccnc3)n2CCCn2ccnc2)cc1Cl | 53.9% (active) | 35.4% (active) | 49.7% (active) | 39% (active) | 15.6% | 63.7% (active)

Row | Structure (SMILES) | inhibition [1] | inhibition [2] | inhibition [3] | inhibition [4] | inhibition [5] | inhibition [6]
23 | CCOC(=O)NNC(=O)CCn1c2c(c3ccccc31)CCCC2 | 54.1% (active) | 43.4% (active) | 51.3% (active) | 37% (active) | 1.39% | 39.1%
24 | Cc1ccc(OCC(=O)c2cc(C)n(Cc3cccs3)c2C)c([N+](=O)[O-])n1 | 21% | 8.55% | 24% | 14.2% | 10.7% | 52.2% (active)
25 | O=C(Nc1ccc(C(=O)N2CCOCC2)cc1)Nc1cccc(C(F)(F)F)c1 | 66.9% (active) | 43.2% (active) | 64.3% (active) | 38.8% (active) | -0.39% | 36.4%
26 | CCn1c(Oc2ccc(F)cc2)nc2c1c(=O)n(C)c(=O)n2C | 33.6% | 29.8% (active) | 39.9% | 23.5% | 2.83% | 30.9%
27 | COc1cccc(N(C(=O)CCl)C(C(=O)NCCc2ccccc2)c2cccs2)c1 (stereo not drawn) | 60.3% (active) | 36% (active) | 24.3% | 34% (active) | 27.8% | 63.3% (active)
28 | COc1ccc(/C=C2\CC/C(=C\c3ccc(OC)c(OC)c3)C2=O)cc1OC | 30.9% | 10.7% | 16.2% | 16.9% | 41.5% (active) | 77.9% (active)
29 | C=C1C(=O)[C@@]23[C@H](O)C[C@@H]4C(C)(C)CC[C@H](O)[C@@]4(C)[C@@H]2CC[C@@H]1[C@H]3O | 28.5% | 49.6% (active) | -18% | 46.2% (active) | 33.9% | 66.4% (active)
30 | CC(=O)OC1CC2C(C)(C)C(=O)C=CC2(C)C2CCC3(C)C(c4ccoc4)OC(=O)C4OC43C12C (stereo not drawn) | 49.5% (active) | 41.8% (active) | 25.9% | 56.1% (active) | 43.9% (active) | 6.63%
31 | CC1(C)Cc2c(ccc3ccccc23)C(=O)N1 | 55.7% (active) | 37.2% (active) | 55% (active) | 23.7% | -22.7% | 32.1%
32 | CCCCCN1C=CC(=C2C(=O)c3ccccc3C2=O)C=C1 | 44.2% (active) | 31.3% (active) | -55.8% | 15.5% | 55.1% (active) | 77.3% (active)
33 | Cc1ccc(-c2csc(=Nc3cccnc3)n2CCCn2ccnc2)cc1C | 71% (active) | 51.5% (active) | 66.7% (active) | 45.6% (active) | -0.44% | 56.8% (active)
34 | Cc1ccc(C(=O)CN2C(=O)c3ccccc3S2(=O)=O)cc1 | 31.6% | 48.8% (active) | -23.7% | 41.4% (active) | 65% (active) | 61.9% (active)
35 | Cc1cc(/C=N/Nc2ncnc(N)c2[N+](=O)[O-])c(C)n1-c1ccccc1 | 26% | 12.4% | -28.1% | -10.1% | 23.9% | 61.2% (active)
36 | CC1(Cc2ccc(F)cc2)C(=O)Nc2ccc(-c3cccnc3)cc21 (stereo not drawn) | 50.6% (active) | 35.4% (active) | 48.7% (active) | 35.3% (active) | 10.2% | 36.8%
37 | CC(C)(C)c1ccc(Oc2ccc(NC(=O)c3ccccc3C(=O)O)cn2)cc1 | 4.23% | 10.3% | 2.66% | 7.37% | 39.5% (active) | 62.4% (active)
38 | O=C(CC(Nc1ccc(Cl)cc1Cl)C(=O)O)c1ccccc1 (stereo not drawn) | 52.3% (active) | 18.1% | -4.19% | -13.2% | 18.8% | 57.9% (active)
39 | c1cc(-c2cnc3cccnn23)c2cccnc2c1 | 65.8% (active) | 42.7% (active) | 57.9% (active) | 40.2% (active) | -9.33% | 26.5%
40 | COc1cccc(Nc2ncnc3ccc(Br)cc23)c1 | 43.5% (active) | 31% (active) | 51% (active) | 30.9% (active) | -7.29% | 34.5%
41 | Cc1cc(NC(c2ccc(Cl)cc2)c2ccc3cccnc3c2O)no1 (stereo not drawn) | 54% (active) | 42% (active) | 28.2% | 58.8% (active) | -9.15% | 17.6%
42 | S=c1[nH]nc(C2CCCCC2)n1/N=C/c1ccncc1 | 75.2% (active) | 60.4% (active) | 64.6% (active) | 60.1% (active) | 10.3% | 51.4% (active)
43 | O=C1CCCCC1Sc1nnc(-c2ccc3c(c2)OCO3)o1 (stereo not drawn) | -5.91% | -22.1% | -129% | -49.6% | 34% | 53.1% (active)
